Most compounds without a hit are left out; they make up all but 5.7% or so of the library.
GLP1R cytotox: cytotoxicity counter-screen for GLP-1 receptor inverse agonists. HEK293 cAMP-luciferase reporter cells, luminescence, 24 h. Potency, µM (series often up to 38.3 µM), for inactives: at the top dose activity change, negative = inhibition, usual class: inhibitors. 410,000 compounds, 0.13% hits;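 also: loss of luciferase light is scored as toxicity; potency is read from the fitted curve at half-maximal effect; % is scaled to controls: 0 for no effect and ±100 for the full control effect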
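Compound-treated cells are incubated 24 hr at 37 deg C under 5% CO2 after a 12 hour attachment period, then luciferase detection reagent is added and luminescence is measured following 12 min at room temperature; lowered signal indicates toxicity.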
ClpP mod: qHTS Assay for Activators of ClpP | ATP-dependent Clp protease proteolytic subunit (Bacillus subtilis (strain 168)), P80244 | purified B. subtilis ClpP, FRET peptide cleavage, 20 min | Potency, µM (titrated, usually from 57.5 µM), for inactives: top-dose activity change, negative = active | 340,000 compounds, 1.9% hits | AID 651965, 2013; active = well fitted falling curve with a large enough effect; inconclusive = small, poorly fitted or top-dose-only effect; inactive = no such curve, though single readings can be large or run the other way; also: potency is read from the fitted curve at half-maximal effect; the source files actives as falling curves though it sought activators and does not explain the sign; nearly all actives have a fitted effect of over 65% in size
Target sequence (P80244 whole entry, looked up): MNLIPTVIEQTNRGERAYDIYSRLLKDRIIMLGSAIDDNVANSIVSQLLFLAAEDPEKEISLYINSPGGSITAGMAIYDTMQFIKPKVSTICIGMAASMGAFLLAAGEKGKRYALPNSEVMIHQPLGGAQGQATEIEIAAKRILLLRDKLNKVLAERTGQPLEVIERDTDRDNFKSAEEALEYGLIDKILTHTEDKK
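ClpP 10 microg/mL final, pH 8 Tris/KCl buffer with BSA, glycerol, Tween-20; compound pinned in; FRET-FV substrate; RT 20 min; Ex320/Em430; ΔFRET vs ADEP 5.8 microM, DMSO, no enzyme.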
GLP1R ag: GLP-1 receptor (human) agonism; Potency, µM (doses to about 45.6 µM), for the others: top-dose activation, actives largely listed as activators; 380,000 compounds, 0.007% hits; HEK293 GLP-1R CRE-luciferase, luminescence, 4-6 h; cells express a hypersensitive GLP-1R form; AID 624172; P43220; also: potency is read from the fitted curve at half-maximal effect; % of control where 0% means no effect
D3 ag: agonists of human D3 dopamine receptor | P35462 | D3R DiscoveRx beta-arrestin cells, luminescence, 90 min | max activation, % | 410,000 compounds, 0.58% hits | AID 652048; in the data active = max activation above about 30%; also: 0% is about no effect
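Agonist-mode cell screen: cells plated at 1500/well and incubated overnight at 37 °C, then exposed to library compounds for 90 min at 37 °C. Detection reagent was added for 30–60 min at room temperature, and luminescence was read.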
GLP1R inv ag: inverse agonists of human GLP-1 receptor | HEK293 GLP-1R CRE-luciferase, luminescence, 24 h; GLP-1R form is constitutively active | Potency, µM (highest dose often 38.3 µM), inactives show at the top dose activity change, negative = inhibition, hits mostly inhibitors | 410,000 compounds, 1.6% hits | AID 624417; also: potency is read from the fitted curve at half-maximal effect; % is scaled to controls: 0 for no effect and ±100 for the full control effect; nearly all actives have a fitted effect of over 55% in size
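Luminescence readout: a drop in cAMP-driven luciferase signal flags inverse agonism at a constitutively active GLP-1R stably expressed in HEK293. Compound exposure lasted 24 hr at 37 deg C, 5% CO2.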
DRD3 antagonist: antagonists of human D3 dopamine receptor. D3R cells, DiscoveRx beta-arrestin luminescence, antagonist mode; hits give low values. max response, negative = inhibition, %. 360,000 compounds, 2.5% hits. AID 652054; in the data active = max response below about -50%; inconclusive = no clear call, values can overlap the other calls; also: % is scaled to controls: 0 for no effect and ±100 for the full control effect
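Cells plated overnight at 1500 cells/well, then exposed to library compounds with dopamine controls for 90 minutes at 37 degrees C. DiscoveRx reagent added for 30–60 minutes at room temperature; luminescence read, quantitative HTS format.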
Starred values were filed as active, the others as inactive; ? = inconclusive; nt = not tested or not shown. Unless noted, calls follow the shape of the dose curve; as a rule, active = well fitted curve in the direction sought with a large enough effect; inconclusive = small, poorly fitted or top-dose-only effect, or another doubt; inactive = no such curve, though single readings can be large; an effect the other way counts as inactive or inconclusive.

SMILES	GLP1R cytotox	ClpP mod	GLP1R ag	D3 ag	GLP1R inv ag	DRD3 antagonist
OC(CCCN1CCCCC1)(c1ccccc1)c1ccc(C(F)(F)F)cc1 (stereo unspecified)	-28%	nt	5%	-23	?	-99*
Cc1nc(N/N=C/c2ccccn2)sc1C	3.5µM*	-4%	-14%	3	2.2µM*	2
Cc1ccc(C)n1CCN1CCN(C(=O)c2ccco2)CC1	-10%	-2%	-12%	5	64%	-11
CNc1ncnc2c1ncn2[C@H]1CN(Cc2ccccc2)C[C@@H](CO)O1	0%	2%	-4%	-8	7%	-8
CCCn1c(CCC(=O)O)ccc1-c1ccc(OC)cc1	11%	28µM*	14%	4	-14%	5
CSc1ncc2c(n1)-c1ccccc1N(Cc1ccc(F)cc1)S2(=O)=O	-14%	-1%	nt	9	-5%	nt
COc1ccc(/C=C/c2ccnc3ccccc23)c(OC)c1	nt	-6%	nt	nt	nt	nt
CC1=C(C(=O)N(C)C)CC(CC(=O)NC(c2ccccc2)c2ccccc2)C(=O)N1Cc1ccc(C(C)(C)C)cc1 (stereo unspecified)	-18%	-1%	2%	-11	?	?
Cc1onc(-c2ccccc2Cl)c1C(=O)N1CCN(c2cccc(Cl)c2)CC1	-13%	-1%	3%	-6	1µM*	?
Cc1ccc(-n2nc(CO)c(C(=O)NCc3ccccn3)n2)cc1C	-5%	-5%	nt	-7	-12%	nt
CC(C)c1nc(N2CCN(C(=O)c3ccccc3)CC2)c(C#N)c2c1COC(C)(C)C2	0%	28µM*	6%	0	-6%	-28
COc1ccccc1N1CCN(C(=O)COc2cccc(C)c2C)CC1	-3%	nt	14%	11	7.1µM*	2
COc1ccc(NC(=O)c2c(NCc3cccs3)sc3c2CCCCC3)c(OC)c1	0%	2%	nt	1	7%	nt
O=C(CSc1nnc(CNC(=O)c2ccccc2)o1)NCCc1ccccc1	0%	-2%	-9%	-19	1%	-68*
CCCCNC(=O)C[C@@H]1C[C@@]2(C(=O)OC)CCCCC=C2N(CCC2=CCCCC2)C1=O	-10%	1%	-4%	5	?	22
CCc1ccccc1NC(=O)CCC(=O)c1cccs1	-2%	2%	-1%	-16	3%	1
Cn1cc(CN2CCCCC2CO)c(-c2ccc(Oc3ccccc3)cc2)n1 (stereo unspecified)	-9%	nt	19%	4	10µM*	-7
CCc1nc2ccc(C(=O)N(C)CCN(C)C)cn2c1N(C)Cc1cc2ccccc2s1	-1%	-2%	6%	-27	?	-69*
CC(=O)c1ccc(NC(=O)COC(=O)c2ccccc2N=Nc2ccc(N(C)C)cc2)cc1	10µM*	0%	7%	-13	43%	-21
COc1ccc2cc(/C=N/NC(=O)c3ccc(CN(c4cccc(Cl)c4Cl)S(C)(=O)=O)cc3)c(Cl)nc2c1	1%	18µM*	1%	3	-58%	46
Cc1cc(C)cc(Oc2nc(-c3ccccc3)cc(C)c2S(C)(=O)=O)c1	-10%	?	3%	-2	4.5µM*	-20
CCn1c(SCC(=O)Nc2nc(-c3ccccc3)cs2)nnc1-c1ccccc1	1%	-4%	-2%	9	10µM*	-8

Screening results deposited in PubChem by National Center for Advancing Translational Sciences (NCATS).
